TDP1 block: qHTS Assay for Inhibitors of Tyrosyl-DNA Phosphodiesterase (TDP1); Tyrosyl-DNA phosphodiesterase 1 (Homo sapiens), Q9NUW8; AID 485290, 2010; Potency, µM (series often up to 130 µM), hits mostly inhibitors; actives 0.28% (n = 350,000); recombinant TDP1, AlphaScreen DNA substrate cleavage; note: nearly all actives have a fitted effect of over 40% in size
Target sequence (Q9NUW8 whole entry, looked up): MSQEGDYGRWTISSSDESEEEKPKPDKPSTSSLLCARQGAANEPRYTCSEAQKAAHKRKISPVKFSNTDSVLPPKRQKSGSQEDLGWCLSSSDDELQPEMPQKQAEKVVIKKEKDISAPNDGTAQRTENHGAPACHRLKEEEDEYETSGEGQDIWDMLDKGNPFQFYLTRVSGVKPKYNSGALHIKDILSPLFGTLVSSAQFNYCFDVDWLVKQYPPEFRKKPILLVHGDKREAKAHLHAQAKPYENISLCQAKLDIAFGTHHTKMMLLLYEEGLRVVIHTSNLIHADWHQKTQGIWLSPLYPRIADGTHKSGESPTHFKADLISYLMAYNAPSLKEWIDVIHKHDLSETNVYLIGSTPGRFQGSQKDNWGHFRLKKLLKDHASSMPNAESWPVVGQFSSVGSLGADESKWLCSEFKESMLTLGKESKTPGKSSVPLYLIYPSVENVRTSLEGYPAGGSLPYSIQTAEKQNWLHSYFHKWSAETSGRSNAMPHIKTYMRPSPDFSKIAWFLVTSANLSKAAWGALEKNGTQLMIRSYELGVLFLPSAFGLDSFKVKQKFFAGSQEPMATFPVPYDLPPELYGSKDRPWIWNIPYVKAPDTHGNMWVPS
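Recombinant E. coli-expressed Tdp1 (1 nM) preincubated with compound 15 min at RT, then 5'-biotin/3'-phosphotyrosine-FITC DNA substrate (15 nM) added for 5 min. AlphaScreen beads (10 ug/ml) added, 10 min RT; tyrosine-FITC cleavage read as signal loss.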
uPA surface inh: qHTS for Inhibitors of Cell Surface uPA Generation. cell surface uPA generation assay, qHTS. Potency, µM (highest dose often 38.3 µM), actives largely listed as inhibitors. actives 0.31% (n = 330,000). AID 540303, 2011; active = well fitted inhibition curve with a large enough effect; inconclusive = small, poorly fitted or top-dose-only effect; inactive = no such curve, though single readings can be large or run the other way; tested in mouse RAW 264.7 cells; note: nearly all actives have a fitted effect of over 55% in size
DT40 TDP1 CPT: qHTS for Inhibitors of human tyrosyl-DNA phosphodiesterase 1 (TDP1): qHTS in cells in presence of CPT | AID 686979, 2013 | Potency, µM (top dose mostly 46.2 µM), most hits filed as inhibitors | chicken DT40 Tdp1-/-;hTDP1 cells + 20 nM CPT, ATP luminescence, 48 h | actives 12% (n = 420,000); note: nearly all actives have a fitted effect of over 55% in size
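Chicken DT40 Tdp1-/- cells stably complemented with human TDP1 were seeded at 400 cells/well in medium containing 20 nM camptothecin, exposed to pin-transferred compounds, and grown at 37 °C for at least 48 hr. Viability was read as ATP luminescence.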
miR-21 act: qHTS Assay for Modulators of miRNAs and/orActivators of miR-21. HeLa miR-21 FLuc reporter, luciferase, 48 h. Potency, µM (series often up to 38.3 µM), most hits filed as activators. 340,000 tested, under 10 active. AID 2288, 2010;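 note: miR-21 action dims this reporter so a rising signal means less miR-21 action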
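Compounds were titrated across several concentrations (up to approximately 40 uM) and incubated 48 hours with HeLa miR-21-FLuc reporter cells (miR-21 target sequence downstream of FLuc, endogenous miR-21). Readout was firefly luciferase luminescence after lytic detection reagent.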
DT40 TDP1 no CPT: qHTS for Inhibitors of human tyrosyl-DNA phosphodiesterase 1 (TDP1): qHTS in cells in absence of CPT. DT40 Tdp1-/- hTDP1 cells, no CPT, ATP luminescence, 48 h. Potency, µM (doses to about 46.2 µM), actives largely listed as inhibitors. actives 15% (n = 420,000); note: nearly all actives have a fitted effect of over 55% in size
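Growth of hTDP1-complemented DT40 Tdp1-knockout cells is measured by ATP luminescence after at least 48 hr compound exposure at 37 °C, with DMSO substituting for the 20 nM CPT used in the parallel screen.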
Of the large screens only hits and unclear results are named; the others gave an inactive call. Most compounds without a hit are left out; they make up all but 16% or so of the library. Unless noted, calls come from the whole dose curve; as a rule, active = well fitted curve in the direction sought with a large enough effect; inconclusive = small, poorly fitted or top-dose-only effect, or another doubt; inactive = no such curve, though single readings can be large; an effect the other way counts as inactive or inconclusive.

CCN(CC)CCCNC(=O)c1ccc(S(=O)(=O)Nc2ccc(C)c(C)c2)cc1	DT40 TDP1 CPT inconclusive, DT40 TDP1 no CPT 16µM (no result: miR-21 act)
CCN(CC)C(=O)COC(=O)C1CCN(S(=O)(=O)c2ccc3c(c2)OCCO3)CC1	none (no result: miR-21 act)
Cc1ccc(NC(=O)c2ccc(CN3CC(=O)N4CCCCC4C3=O)cc2)cc1 (configuration not stated)	DT40 TDP1 CPT inconclusive, DT40 TDP1 no CPT inconclusive (no result: uPA surface inh)
COC(=O)C1=C(C)N(Cc2ccccc2)C(=NCC(C)C)N[C@H]1c1ccccc1	uPA surface inh inconclusive, DT40 TDP1 CPT 4.1µM, DT40 TDP1 no CPT 4.1µM (no result: TDP1 block)
COc1ccc2nc(N3CCCC(C(=O)NCCc4ccc(OC)c(OC)c4)C3)sc2c1 (configuration not stated)	DT40 TDP1 CPT inconclusive, DT40 TDP1 no CPT 13µM
c1ccc2c(NCCN3CCOCC3)nc(-c3ccoc3)nc2c1	none (no result: TDP1 block, uPA surface inh, miR-21 act)
CC1CCN(C(=O)CSc2nc(=O)n3cc(Cl)ccc3n2)CC1	none (no result: miR-21 act)
COCCOC(=O)c1[nH]c2c(c1C)C(=O)CC(c1cc(OC)ccc1OC)C2 (configuration not stated)	uPA surface inh inconclusive, DT40 TDP1 CPT 2.9µM, DT40 TDP1 no CPT 2.6µM
Cc1cccc(NC2=CC(c3cccc(Br)c3)N(c3cccc(C)c3)C2=O)c1 (configuration not stated)	DT40 TDP1 CPT inconclusive, DT40 TDP1 no CPT 8.2µM (no result: uPA surface inh)
CC1CCCN(CCOCCOc2ccc(Cl)cc2Br)C1 (configuration not stated)	DT40 TDP1 CPT inconclusive, DT40 TDP1 no CPT 18µM (no result: uPA surface inh)
CCOC(=O)c1[nH]c(C)c(C(=O)NC(CC)Cc2ccccc2)c1C (configuration not stated)	DT40 TDP1 CPT inconclusive, DT40 TDP1 no CPT 16µM (no result: uPA surface inh)
COc1ccc2nc(C)cc(N3CCN(c4ccccc4)CC3)c2c1	DT40 TDP1 CPT 20.6µM, DT40 TDP1 no CPT 18.4µM
Cc1cccc(C)c1OCc1nc2ccccc2c(=O)n1/N=C/c1c[nH]c2ccccc12	DT40 TDP1 CPT 20.6µM, DT40 TDP1 no CPT inconclusive
O=C(Nc1cccc(/C=C/c2nc3ccccc3c(=O)[nH]2)c1)c1ccccc1Cl	DT40 TDP1 CPT 16.4µM, DT40 TDP1 no CPT 14.6µM
Cc1sc2ncnc(Nc3ccccc3)c2c1C	DT40 TDP1 CPT inconclusive, DT40 TDP1 no CPT inconclusive
O=C(C1CC(=O)N(C2CCCCC2)C1)N1CCN(c2cccc(C(F)(F)F)c2)CC1 (configuration not stated)	DT40 TDP1 CPT 16µM, DT40 TDP1 no CPT inconclusive
O=C(Cc1coc2cc3c(cc12)CCC3)NC1CCCCCCC1	DT40 TDP1 CPT inconclusive, DT40 TDP1 no CPT 0.021µM
N#CC(=C1Nc2ccccc2N1)S(=O)(=O)c1ccccc1	DT40 TDP1 CPT inconclusive, DT40 TDP1 no CPT inconclusive
CCN1CCN(Cc2c(O)ccc3c2O/C(=C\C=C\c2ccccc2)C3=O)CC1	DT40 TDP1 CPT 26µM, miR-21 act inconclusive, DT40 TDP1 no CPT 12µM
C1=Cc2ccccc2Nc2ccccc21	DT40 TDP1 CPT inconclusive
Cc1nnc(NC(=O)CCSCCC(=O)Nc2nnc(C)s2)s1	TDP1 block 32µM
CC1CCN(CCCNC(=O)c2ccc3c(Cl)c4c(nc3c2)CCCC4)CC1	DT40 TDP1 CPT 13µM, DT40 TDP1 no CPT 3.7µM
C[C@H]1CN([C@@H](C)CO)C(=O)CCCn2nncc2CO[C@H]1CN(C)S(=O)(=O)c1ccccc1	none (no result: TDP1 block, uPA surface inh, miR-21 act)
Cc1ccc(NC(=O)c2cc(Cl)nc3ccccc23)cc1	none
S=c1[nH]nc(NCCCN2CCOCC2)s1	none
CCOC(=O)c1cc(S(=O)(=O)NCc2ccc(C)cc2)[nH]n1	DT40 TDP1 CPT inconclusive (no result: uPA surface inh)
COc1ccc(/C=C/C(=O)NCCCN2CCCCCC2)cc1	none (no result: TDP1 block)
Cc1cc(C)n(-c2nnc(C)n2/N=C/c2ccco2)n1	none
CCn1c(N2CCN(CC(=O)c3ccc(OC)cc3)CC2)nc2ccccc21	none

From PubChem BioAssay
